From the supplement of paper PMC13392028
The full ranking holds about 4,100 sequences; the median of “RBNS R-value (6-mer enrichment in protein-bound RNA vs input library)” is about 0.99, and the highest 2% start at about 1.4. Only a selection was taken, and the highest values are over-represented in it overall.

Tested on: PfIESI-1 RRM domain (Plasmodium falciparum ortholog aa 875-1232, GST fusion)
Test: RBNS R-value (6-mer enrichment in protein-bound RNA vs input library) (ratio); higher = stronger binding preference; the methods of the paper give 50 / 100 / 500 nM protein instead
Description: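 RNA Bind-n-Seq: recombinant GST-tagged IESI-1 RRM domain was incubated at room temperature with a random 40-nt in vitro transcribed RNA library at 250, 500 or 1000 nM protein. Bound RNA was pulled down on glutathione beads and sequenced. R-value is the enrichment of each 6-mer in the bound RNA relative to the input library. Each 6-mer sits inside the random 40-mer context, not as an isolated oligo. Values are replicate 1 only.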

Row | Sequence | RBNS R-value (protein concentration: 250 nM) | RBNS R-value (protein concentration: 500 nM) | RBNS R-value (protein concentration: 1000 nM)
1 | ACGAUG | 1.33 | 1.38 | 1.21
2 | CAAAUC | 0.911 | 0.973 | 0.983
3 | GCCAAA | 1.06 | 1.08 | 1.1
4 | CCCUCU | 0.993 | 0.894 | 0.949
5 | GCCGAG | 1.23 | 1.16 | 1.2
6 | GAUGCC | 1.57 | 1.46 | 1.39
7 | CAGAUA | 0.988 | 1.03 | 0.99
8 | CCCUGA | 1.44 | 1.41 | 1.35
9 | AAAAUA | 0.851 | 1.05 | 0.927
10 | AUGAAU | 1.08 | 1.18 | 1.04
11 | CCGAGC | 1.29 | 1.16 | 1.24
12 | AUUAGU | 0.821 | 0.901 | 0.849
13 | CCCGGC | 1.27 | 1.14 | 1.24
14 | GCACCU | 1.21 | 1.11 | 1.13
15 | AUUUGG | 1.1 | 1.17 | 1.06
16 | GCCCGC | 1.24 | 1.09 | 1.2
17 | AGUCAA | 0.859 | 0.93 | 0.933
18 | ACAACG | 0.949 | 0.979 | 0.966
19 | AGCUGU | 0.94 | 0.939 | 0.951
20 | CGAUGA | 1.66 | 1.7 | 1.44
21 | UCUGAA | 0.982 | 1.05 | 1.03
22 | CAUGUG | 0.924 | 0.964 | 0.964
23 | UUCGCC | 1.06 | 0.992 | 1.03
24 | CGAGAA | 1.52 | 1.53 | 1.43

Row | Sequence | RBNS R-value (protein concentration: 250 nM) | RBNS R-value (protein concentration: 500 nM) | RBNS R-value (protein concentration: 1000 nM)
25 | UGUCAG | 0.921 | 0.924 | 0.976
26 | GAUUGU | 1.04 | 1.04 | 0.998
27 | GGCUAG | 1.05 | 1.01 | 1.03
28 | AAUUCC | 1.16 | 1.15 | 1.16
29 | AGAUAU | 0.955 | 1.04 | 0.969
30 | CCAUCU | 0.967 | 0.915 | 0.956
31 | AGGUAA | 0.909 | 0.998 | 0.997
32 | GAGUCA | 0.969 | 0.989 | 0.99
33 | GAUGUC | 1.37 | 1.39 | 1.29
34 | GAUGCA | 1.39 | 1.42 | 1.29
35 | GUGAUU | 1.83 | 2.01 | 1.61
36 | GUAUUG | 0.976 | 0.938 | 0.944
37 | AGGAUG | 1.1 | 1.1 | 1.12
38 | AUUUGA | 1.45 | 1.59 | 1.34
39 | CGUGAA | 0.992 | 1.03 | 1.05
40 | CUCAAC | 0.907 | 0.891 | 0.925
41 | GACACG | 1.13 | 1.1 | 1.12
42 | GCCCCU | 1.04 | 0.964 | 1.02
43 | GCUUGA | 1.36 | 1.4 | 1.28
44 | UUAUUA | 0.766 | 0.749 | 0.734
45 | CUGACA | 1.13 | 1.11 | 1.11
46 | CGUUCA | 0.9 | 0.886 | 0.924
47 | GUAAUU | 0.943 | 0.984 | 0.95
48 | GCAUCC | 1.14 | 1.06 | 1.11

Row | Sequence | RBNS R-value (protein concentration: 250 nM) | RBNS R-value (protein concentration: 500 nM) | RBNS R-value (protein concentration: 1000 nM)
49 | CCGAUU | 1.34 | 1.3 | 1.23
50 | AGGCGG | 1.02 | 0.987 | 1.05
51 | AGAGAA | 1.34 | 1.48 | 1.37
52 | AUGGCA | 1.28 | 1.26 | 1.16
53 | AAUUCU | 1.01 | 1.07 | 1.06
54 | CCUGAA | 1.17 | 1.17 | 1.18
55 | UCGGCU | 0.925 | 0.885 | 0.937
56 | CUUAUA | 0.758 | 0.723 | 0.711
57 | CAUUCC | 1.04 | 0.997 | 1.05
58 | GAGAAA | 1.41 | 1.55 | 1.45
59 | AGUGAA | 0.981 | 1.04 | 1.05
60 | AGUACG | 0.91 | 0.935 | 0.91
61 | GCCCGA | 1.52 | 1.34 | 1.36
62 | GUCUUA | 0.784 | 0.786 | 0.826
63 | GUCUUC | 0.908 | 0.868 | 0.954
64 | GUGAAG | 0.986 | 0.998 | 1.03
65 | CUACAU | 0.824 | 0.777 | 0.777
66 | GCAUGA | 1.41 | 1.43 | 1.27
67 | AAGGUA | 0.941 | 1.01 | 0.987
68 | GAAUGU | 0.918 | 1.01 | 0.982
69 | AUGCGG | 1.02 | 1.01 | 1.01
70 | UAUUCA | 0.803 | 0.794 | 0.796
71 | GCCUCA | 0.982 | 0.946 | 1.02
72 | UUUUGU | 0.909 | 0.927 | 0.922

Row | Sequence | RBNS R-value (protein concentration: 250 nM) | RBNS R-value (protein concentration: 500 nM) | RBNS R-value (protein concentration: 1000 nM)
73 | AAUGAU | 2.28 | 2.5 | 1.88
74 | GGCAUU | 1.01 | 0.953 | 0.972
75 | AGAUUC | 1.19 | 1.22 | 1.17
76 | GCACGA | 1.08 | 1.09 | 1.1
77 | UCCUUU | 0.883 | 0.825 | 0.875
78 | GUGAUG | 2.02 | 2.17 | 1.72
79 | GUUCCU | 1.02 | 0.962 | 1.01
80 | GAUUGG | 1.37 | 1.37 | 1.25
81 | GAUGCU | 1.34 | 1.37 | 1.24
82 | UGAUGC | 2.31 | 2.42 | 1.91
83 | UUUUGA | 1.53 | 1.59 | 1.37
84 | CCCUGG | 1.17 | 1.09 | 1.15
85 | AAAGAU | 1.06 | 1.19 | 1.11
86 | GAAAAU | 1.12 | 1.29 | 1.19
87 | AAAUAG | 0.904 | 1.06 | 0.986
88 | GAUGUU | 1.47 | 1.53 | 1.31
89 | CUCCAC | 1.02 | 0.964 | 0.993
90 | UACCGA | 1.01 | 0.978 | 0.96
91 | AGAUGA | 1.49 | 1.55 | 1.34
92 | GGAUAC | 1.01 | 0.991 | 0.995
93 | ACAUGA | 1.25 | 1.37 | 1.2
